# Test results from PubChem BioAssay (NCI).
# About 83,000 compounds went through this panel and 20% of them were active in at least one assay; those are over-represented in the sample as a whole.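 Interpretation: 100, growth as untreated; towards 0, rising growth inhibition; 0, no net growth; 0 to -100, cell death. Compounds scoring below 10 were considered active.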 Calls of active or inactive are those of the source.
# Tested on: SF-539 CNS
# Test: NCI-60 one-dose screen, 48 h (100 = growth as untreated, 0 = no growth, -100 = all killed)
# Details: 10 µM unless noted
row,SMILES,growth
1,N#CC(C#N)=Cc1c(-c2ccccc2)[nH]c2ccccc12,-11.7% (active)
2,CCCCc1ccc(NS(=O)(=O)c2cc3c4c(c2)CCN4C(=O)CC3)cc1,7.3% (active)
3,O=C(CSc1ncccc1C(=O)O)Nc1ccc(Oc2ccccc2)cc1,106% (inactive)
4,N#C/C(=C\c1c(-c2ccccc2)[nH]c2ccccc12)C(=O)c1ccccc1,21.7% (inactive)
5,O=C1/C=C/[C@@H](O)[C@@H]2C[C@@H](O)C[C@H]2/C=C/CCCCO1,17.8% (inactive)
6,CCCC(c1nnnn1C1CCCCC1)N1CCN(C(=O)c2ccco2)CC1 (centres undefined),65.7% (inactive)
7,Nc1nc(Nc2cccc(F)c2)nc2ccccc12,54.3% (inactive)
8,CC(C)(C)c1ccc(C2CC(=O)C3=C(C2)Nc2ccccc2N(C(=O)c2ccccc2Cl)C3c2ccc(F)cc2)cc1 (centres undefined),8.74% (active)
9,O=CCCCC(O)C=O (centres undefined),105% (inactive)
10,CN(O)c1nc(N(C)O)nc(N2CCOCC2)n1,38% (inactive)

# Tested on: UACC-257 melanoma
# Test: as above
# Details: 10 µM unless noted
row,SMILES,growth
1,COc1ccc(OC)c(N(CCN2C(=O)c3ccccc3C2=O)C(=O)CCl)c1,83% (inactive)
2,O=C(NC1CCN(Cc2ccccc2)CC1)c1cc(C(=O)NC2CCN(Cc3ccccc3)CC2)cc(C(=O)NC2CCN(Cc3ccccc3)CC2)c1,81.2% (inactive)
3,CCOC(=O)c1c(Cl)c2c(n1Cc1ccccc1)-c1oncc1CCC2,79.7% (inactive)
4,O=C(/C=C/c1ccccn1)c1ccc(OCc2nnc(-c3ccc(Cl)cc3)o2)cc1,56.5% (inactive)
5,CSc1nc2c(c(=O)n1C)N=C1c3ccccc3C(=O)C1C(c1ccccc1)N2 (centres undefined),102% (inactive)
6,CC/C=C\C[C@H](O)C/C=C1/C(=O)C=C[C@@H]1C/C=C\CCCC(=O)OCCS(=O)(=O)c1ccccc1,66.8% (inactive)
7,Cc1cc(Nc2ccc(OCc3ccccc3)cc2)nc2cc(O)ccc12,43.7% (inactive)
8,CSc1nc2c(c(=O)[nH]1)N=C1c3ccccc3C(=O)C1C(c1ccc(F)cc1)N2 (centres undefined),79.1% (inactive)
9,CCOc1ccccc1CN1CCc2nc3cc(C(C)(C)C)[nH]n3c(=O)c2C1,108% (inactive)
10,O=C(NC(=S)Nc1cccc(NC(=S)NC(=O)c2ccccc2)c1)c1ccccc1,44.7% (inactive)
11,CCOC(=O)c1c2c(n3cccc(Cl)c13)C(=O)c1ncccc1C2=O,60.8% (inactive)
12,O=C(NN1C(=O)CSC1c1ccc(Cl)cc1)c1[nH]c2ccc(F)cc2c1-c1ccccc1 (centres undefined),74.4% (inactive)
13,COc1ccc(-n2c(C(O)c3ccccc3)nn(CN3CCOCC3)c2=S)cc1 (centres undefined),105% (inactive)
14,CCCC(=O)CC(C)=O.CCCC(=O)CC(C)=O.[Cu],74.9% (inactive)
15,COc1ccc(C2Nc3ncnc(N)c3N=C3c4ccccc4C(=O)C32)cc1 (centres undefined),102% (inactive)
16,Nc1nc(N)c2c(n1)NC1(C=C(O)c3ccccc31)C1=C(N2)c2ccccc2C1=O (centres undefined),120% (inactive)
17,CCOC(=O)c1cnc2ccc(Cl)cc2c1NCCCN(C)C,-3.99% (active)
18,CCCCCCc1cc2cc(-c3nc4ccccc4[nH]3)c(=Nc3ccccc3C)oc2cc1O,4.39% (active)
19,OC(c1ccccc1)c1nnc(SCc2ccccc2)n1Cc1ccccc1 (centres undefined),103% (inactive)
20,CC(=O)O[C@@H]1/C=C/C(=O)N[C@@H](C)CCC/C=C/[C@@H]2CCC[C@H]21,101% (inactive)

row,SMILES,growth
1,COc1ccc(C2Nc3nc(OC)n(C)c(=O)c3N=C3c4ccccc4C(=O)C32)cc1 (centres undefined),127% (inactive)
2,CN1CCN(c2nc(Nc3ccc(O)cc3)nc3ccccc23)CC1,59.2% (inactive)
3,COc1ccc(/C=C2\SC(=Nc3ccccc3)NC2=O)cc1,-91.8% (active)
4,CCOC(=O)c1cc2c(n1Cc1cc(OC)c(OC)c(OC)c1)-c1oncc1CCC2,70.7% (inactive)
5,Cn1c2c(c(=O)[nH]c1=O)NC1=C(C(=O)c3ccccc31)C1(C=C(O)c3ccccc31)N2 (centres undefined),115% (inactive)
6,FC(F)(F)c1cccc(Nc2nc(-c3ccccc3)nc3ncccc23)c1,-52.7% (active)
7,O=C(Nc1ccc(Cl)cc1)c1cc2ccccc2cc1OP(=O)(O)O,15.7% (inactive)
8,COC(=O)/C(=C\c1c(-c2ccccc2)[nH]c2ccccc12)S(C)(=O)=O,67.4% (inactive)
9,Nc1ccc(C2c3ccccc3Oc3ccccc32)cc1,102% (inactive)
10,N#CC(C#N)=Cc1c(-c2ccccc2)[nH]c2ccccc12,52.3% (inactive)
11,CCCCc1ccc(NS(=O)(=O)c2cc3c4c(c2)CCN4C(=O)CC3)cc1,16.3% (inactive)
12,O=C(CSc1ncccc1C(=O)O)Nc1ccc(Oc2ccccc2)cc1,100% (inactive)
13,N#C/C(=C\c1c(-c2ccccc2)[nH]c2ccccc12)C(=O)c1ccccc1,61.6% (inactive)
14,O=C1/C=C/[C@@H](O)[C@@H]2C[C@@H](O)C[C@H]2/C=C/CCCCO1,9.88% (active)
15,CCCC(c1nnnn1C1CCCCC1)N1CCN(C(=O)c2ccco2)CC1 (centres undefined),82.5% (inactive)
16,Nc1nc(Nc2cccc(F)c2)nc2ccccc12,12% (inactive)
17,CC(C)(C)c1ccc(C2CC(=O)C3=C(C2)Nc2ccccc2N(C(=O)c2ccccc2Cl)C3c2ccc(F)cc2)cc1 (centres undefined),-34.1% (active)
18,O=CCCCC(O)C=O (centres undefined),106% (inactive)
19,CN(O)c1nc(N(C)O)nc(N2CCOCC2)n1,30% (inactive)
